# Measurements published in PubChem BioAssay (NCATS).
# Results filed as inconclusive are left out. Calls of active or inactive are those of the source. Calls follow the shape of the dose curve; as a rule, active = well fitted inhibition curve with a large enough effect; inconclusive = small, poorly fitted or top-dose-only effect; inactive = no such curve, though single readings can be large or run the other way.
# Assay: Primary qHTS for inhibitors of nuclear receptor binding SET domain protein 2 (NSD2) in an RCH-ACV wild type WT cells (2C) (AID 1645877); also: nearly all actives have a fitted effect of over 70% in size
# Conditions: RCH-ACV (leukaemia line) NSD2 WT (2C) viability, CellTiter-Glo, 72 h; series mostly up to 44.9 µM; activity change, negative = cell killing: at the top concentration
# % is scaled to controls: 0 for no effect and ±100 for the full control effect.
Structure (SMILES),outcome,"activity change, negative = cell killing"
C=C1CCC2(OC1)OC1CC3C4CC=C5CC(O)CC(O[C@@H]6OC[C@@H](O)[C@H](O)[C@H]6O)C5(C)C4CCC3(C)C1(O)C2C (some centres not stated),inactive [at 17.3 µM],–
CC1=CC(=O)CC(C)(CO[C@@H]2O[C@H](CO)[C@@H](O)[C@H](O)[C@H]2O)C1(O)/C=C/C(C)=C/C(=O)O (some centres not stated),–,-2.33% [at 17.3 µM] (inactive)
COc1cc([C@H]2OC[C@@H]3[C@@H](c4ccc(O[C@@H]5O[C@H](CO)[C@@H](O)[C@H](O)[C@H]5O)c(OC)c4)OC[C@]23O)ccc1O,–,-2.13% [at 17.3 µM] (inactive)
C=CC(C)(O)CC/C=C(\C)C(=O)OCC1OC(OC2CCC3(C)C(CCC4(C)C3CC=C3C5CC(C)(C)C(O)CC5(C(=O)O)CCC34C)C2(C)C)C(O)C(OC2OC(CO)C(O)C(OC3OC(CO)C(O)C(OC4OC(COC5OC(CO)C(O)C(O)C5O)C(O)C(O)C4O)C3O)C2O)C1O (configuration not stated),–,4.93% [at 9.23 µM] (inactive)
CC1CCC2(O1)C(C)(C)CC(O[C@@H]1O[C@H](CO[C@@H]3OC[C@](O)(CO)[C@H]3O)[C@@H](O)[C@H](O)[C@H]1O)CC2(C)O (some centres not stated),inactive [at 17.3 µM],–
CC1(C)CCCC2(C)C(CO)C3CCC2C31 (configuration not stated),–,3.8% (inactive)
CC1NC(=O)C(Cc2c[nH]c3ccccc23)NC1=O (configuration not stated),–,-12.2% (inactive)
